# Experimental data from PubChem BioAssay AID1835 (Johns Hopkins Ion Channel Center, 2009).
# In all, about 2,400 compounds went through this assay and about 750 (31%) were called active.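 How the source made its calls: active means median signal gain over dofetilide-blocked control wells reaching their mean plus 3 SD, so readout 1 at least 0; inactive means the rest.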 This is one part of the list.
# Biological target: Voltage-gated inwardly rectifying potassium channel KCNH2 (Homo sapiens) (UniProt Q12809)
# Sequence (Q12809 whole entry, looked up): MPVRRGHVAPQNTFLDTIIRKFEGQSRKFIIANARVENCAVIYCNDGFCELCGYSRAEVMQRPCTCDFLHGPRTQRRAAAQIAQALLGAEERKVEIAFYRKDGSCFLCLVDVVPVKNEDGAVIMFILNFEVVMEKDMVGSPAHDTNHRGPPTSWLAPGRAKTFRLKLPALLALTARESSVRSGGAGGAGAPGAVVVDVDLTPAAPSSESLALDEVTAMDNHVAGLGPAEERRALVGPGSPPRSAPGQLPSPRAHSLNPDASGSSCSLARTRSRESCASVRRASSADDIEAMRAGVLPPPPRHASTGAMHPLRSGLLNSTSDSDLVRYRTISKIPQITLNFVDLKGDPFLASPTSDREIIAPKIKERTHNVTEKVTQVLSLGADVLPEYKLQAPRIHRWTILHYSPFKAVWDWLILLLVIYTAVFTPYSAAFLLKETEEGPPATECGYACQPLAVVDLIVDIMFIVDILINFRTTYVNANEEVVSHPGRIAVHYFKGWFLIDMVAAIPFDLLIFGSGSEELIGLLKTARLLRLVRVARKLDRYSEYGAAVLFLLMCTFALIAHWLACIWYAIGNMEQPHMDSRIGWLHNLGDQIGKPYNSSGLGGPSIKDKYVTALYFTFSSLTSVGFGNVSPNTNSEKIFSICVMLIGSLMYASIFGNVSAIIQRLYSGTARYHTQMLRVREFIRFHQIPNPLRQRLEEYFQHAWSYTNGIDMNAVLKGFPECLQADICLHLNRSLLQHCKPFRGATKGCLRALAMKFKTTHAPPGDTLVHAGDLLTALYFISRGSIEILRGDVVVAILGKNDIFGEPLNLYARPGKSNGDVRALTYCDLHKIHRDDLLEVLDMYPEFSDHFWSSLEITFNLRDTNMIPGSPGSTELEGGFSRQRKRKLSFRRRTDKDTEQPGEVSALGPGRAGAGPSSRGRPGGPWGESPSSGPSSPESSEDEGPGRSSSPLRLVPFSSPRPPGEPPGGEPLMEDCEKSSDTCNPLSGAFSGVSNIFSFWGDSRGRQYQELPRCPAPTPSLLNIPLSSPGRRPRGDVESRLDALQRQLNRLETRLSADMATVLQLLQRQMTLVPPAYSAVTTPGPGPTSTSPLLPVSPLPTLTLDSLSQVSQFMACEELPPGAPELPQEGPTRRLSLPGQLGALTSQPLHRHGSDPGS
# Experiment: modulators restoring hERG flux under dofetilide – cell-based, thallium flux, duplicate retest, dofetilide IC70, confirmation (AID 1835)
# Conditions: hERG cell line, FluxOR thallium flux, dofetilide-blocked; at 10 µM; hits give high values
row,SMILES,"activity increase over dofetilide control, less the hit threshold"
1,Cc1ccc([N+](=O)[O-])c2c1C(N1CC(C)OC(C)C1)C(C)(C)O2 (configuration not stated),-24% (inactive)
2,Cc1ccc(NC(=O)CCc2nc3sc4c(c3c(=O)[nH]2)CCCC4)c(Br)c1,-17% (inactive)
3,O=C(O)COc1ccccc1/C=C1\SC(=S)N(NC(=O)c2ccccc2O)C1=O,-11% (inactive)
4,CCn1ncc(Cl)c1C(=O)NC(=S)Nc1ccccc1Br,46% (active)
5,Cc1cccc(C(=O)CC(=O)c2cc(Cl)ccc2O)c1,-7% (inactive)
6,Cc1cc(C)cc(OCc2nnc(SCC(=O)Nc3ccccc3)o2)c1,-19% (inactive)
7,Clc1ccc(Cc2ccccc2)nn1,-10% (inactive)
8,O=C1C(=O)N(CCN2CCOCC2)C(c2cccnc2)/C1=C(/O)c1ccc(Cl)cc1 (configuration not stated),-8% (inactive)
9,S=C(NCCc1ccccc1)N/N=C/c1c(Cl)cccc1Cl,-12% (inactive)
10,CC(C)(C)c1cc(CCC(=O)NCc2ccncc2)cc(C(C)(C)C)c1O,-11% (inactive)
11,C/C(=N\NC(=O)CSc1nc2ccccc2o1)c1ccc(O)cc1,-15% (inactive)
12,S=C(Nc1ccccc1)Nc1nc2ccccc2n1CCOc1ccccc1,-9% (inactive)
13,O=C(CN1C(=O)CSCC1=O)Nc1ccc2c(c1)OCO2,-6% (inactive)
14,O=C(COc1ccccc1[N+](=O)[O-])Nc1cc(Cl)ccc1C(=O)O,-10% (inactive)
15,O=C(NCCCN1CCOCC1)c1ccc(CS(=O)(=O)Cc2ccccc2Cl)o1,-11% (inactive)
16,CCSc1nc2c(sc3ccccc32)c(=O)n1C(C)C,25% (active)
17,O=C(c1ccc(CS(=O)c2cccc(Cl)c2)o1)N1CCCCCC1 (configuration not stated),-7% (inactive)
18,O=C(NC(=S)Nc1nc(-c2ccccc2)cs1)c1cccs1,17% (active)
19,C=CCNC(=S)N/N=C(\C)c1ccc(OC)cc1,-4% (inactive)
20,O=C(CSc1nc2ccc(NC(=O)c3ccccc3C(=O)O)cc2s1)Nc1c(Cl)cccc1Cl,0% (inactive)
21,Cc1ccc(/C=N/Nc2ccc(C(=O)O)cc2)o1,1% (active)
22,O=C(O)c1c2c(nc3ccccc13)/C(=C/c1cccc([N+](=O)[O-])c1)CCC2,-18% (inactive)
23,O=C(c1cccs1)N1CCN(C23CC4CC(CC(C4)C2)C3)CC1,-21% (inactive)
24,Cc1ccc(C)c(N2CCN(S(=O)(=O)c3ccc(-c4ccc(=O)[nH]n4)o3)CC2)c1,-11% (inactive)
25,COc1ccc2nc(N3CCCCC3)c(/C=C3\SC(=S)NC3=O)cc2c1,3% (active)
26,N#Cc1c(N)c(C(=O)c2ccccc2)n2ccccc12,-2% (inactive)

row,SMILES,"activity increase over dofetilide control, less the hit threshold"
1,Cc1ccc(S(=O)(=O)N(C)C)cc1NC(=S)NC(C)CCCC(C)C (configuration not stated),-30% (inactive)
2,CSc1ccccc1NC(=S)NCc1ccc(Cl)cc1,-15% (inactive)
3,Cc1cc(C)cc(NC(=O)N2CCCC2C(=O)Nc2ccc(-n3cnnn3)c(C)c2)c1 (configuration not stated),-28% (inactive)
4,COc1ccc(OC)c(S(=O)(=O)Nc2ccc(O)c3ccccc23)c1,-4% (inactive)
5,CCCOc1ccc(C(=O)NNC(=S)NC(=O)c2ccccc2)cc1,-36% (inactive)
6,O=C(CN1C(=O)S/C(=C\c2cc(Cl)c(O)c(Cl)c2)C1=O)Nc1ccccc1,-21% (inactive)
7,CCOC(=O)NC(=S)Nc1ccc(C(C)(C)C)cc1Br,23% (active)
8,O=C(NC(=S)N1CCCC1)c1ccc(Cl)cc1,0% (inactive)
9,c1ccc(Cn2ncc3c(N4CCN(C(c5ccccc5)c5ccccc5)CC4)ncnc32)cc1,-7% (inactive)
10,COc1ccc(-c2csc(NC(=S)NC(=O)c3cccs3)n2)cc1OC,-1% (inactive)
11,C/C(Nc1cccc(F)c1)=C(/C#N)C(N)=O,2% (active)
12,COc1ccc(-n2ncc3c2CC(C)(C)CC3NC(=O)c2cn[nH]c2)cc1 (configuration not stated),-9% (inactive)
13,CC1CCC(n2c(=S)[nH]c3ccccc3c2=O)CC1 (configuration not stated),22% (active)
14,CCOC(=O)C1CCN(S(=O)(=O)c2cccc3nonc23)CC1,2% (active)
15,C=CCN1C(=O)C(Cc2ccc(OCC)cc2)SC1=Nc1ccc(C(=O)O)cc1 (configuration not stated),-11% (inactive)
16,COc1cc(/C=C/C(=O)N[C@@H](Cc2c[nH]c3ccccc23)C(=O)O)ccc1O,-8% (inactive)
17,CCOC(=O)c1sc2nc(C)nc(SCC(=O)N(C)C3CCS(=O)(=O)C3)c2c1C (configuration not stated),-6% (inactive)
18,CCc1ccccc1NC(=O)CC1CS(=O)(=O)CC1CC(=O)Nc1ccccc1CC (configuration not stated),-4% (inactive)
19,COc1cc(C(=O)NCc2ccc(-c3nc4ccccc4o3)cc2)cc(OC)c1OC,-12% (inactive)
20,O=C(NC(=S)N1CCN(c2nc(-c3ccccc3)cs2)CC1)c1cncc(Br)c1,12% (active)
21,O=c1[nH]c(=O)n(CCc2ccc(F)cc2)c(O)c1C=NCc1ccc2c(c1)OCO2,-26% (inactive)
22,CCN1CCN(CC(=O)c2ccc(OC)cc2)CC1,-17% (inactive)
23,O=C(O)c1ccc(Cl)cc1Nc1nc2cc(Cl)ccc2o1,10% (active)
24,CC(Nc1ccc(F)cc1)=[N+](C)CCNS(=O)(=O)c1ccc(Cl)cc1,-3% (inactive)
25,O=C1c2ccccc2C(=O)N1c1cccnc1,-12% (inactive)
26,CCCCCn1c(=S)[nH]c2ncccc2c1=O,40% (active)

row,SMILES,"activity increase over dofetilide control, less the hit threshold"
1,Cc1ccc(NC(=O)c2cc(NC(=O)/C=C\C(=O)O)ccc2N2CCCCC2)cc1,-11% (inactive)
2,COc1cccc(C(=O)NNC(=O)C(=O)Nc2cccc3ccccc23)c1,52% (active)
3,O=C(COc1ccc(S(=O)(=O)NCc2ccccc2)cc1Cl)NCC1CCCO1 (configuration not stated),-26% (inactive)
4,O=c1[nH]n2c(=O)c3c([nH]c2c1N=Nc1ccccc1)CCC3,-14% (inactive)
5,Cc1cc(C)c(-c2c(O)c3c(n(C)c2=O)CC(C)(C)CC3=O)c(C)c1,-16% (inactive)
6,Cc1ccccc1NC(=O)CN1C(=O)S/C(=C\c2ccc(-c3cccc(C(=O)O)c3C)o2)C1=O,19% (active)
7,Fc1ccccc1-c1n[nH]c(=S)n1C1CC1,-4% (inactive)
8,CC1CCN(C(=S)NC(=O)c2cccc([N+](=O)[O-])c2)CC1,15% (active)
9,O=C1c2nc3cc(-c4ccco4)[nH]n3c(=O)c2CN1Cc1ccccc1,-10% (inactive)
10,CN(Cc1ccccc1)C(=S)NC(=O)c1cccs1,10% (active)
11,O=C(NC(=S)N1CCN(c2ccc(C(F)(F)F)cc2[N+](=O)[O-])CC1)c1cccs1,12% (active)
12,O=[N+]([O-])c1cc(S(=O)(=O)/N=C(/c2ccccc2)N2CCOCC2)ccc1Cl,-16% (inactive)
13,COc1cccc(/C=N/n2c(SC)nnc2-c2ccccc2)c1O,-2% (inactive)
14,CCOc1ccccc1NC(=O)C(=O)CC(=O)c1cccc(OC)c1,7% (active)
15,O=C(Cn1c(=O)oc2ccccc21)Nc1ccc(F)c(F)c1,-29% (inactive)
16,O=C(CNCC1CCCO1)N1CCCCCC1 (configuration not stated),-11% (inactive)
17,Cn1cc(/C=C2\SC(=O)NC2=S)c2ccccc21,-24% (inactive)
18,S=c1[nH]nc(Nc2ccc(Cl)cc2)s1,-3% (inactive)
19,Oc1c(N=NC(=S)Nc2ccccc2F)c2ccccc2n1Cc1ccccc1Cl,-2% (inactive)
20,NC(=O)c1nsc(C(=O)N(CC(=O)NCc2ccccc2)c2ccc(F)cc2)c1N,-22% (inactive)
21,O=C(O)CCSc1ncnc2sc(-c3ccccc3)cc12,9% (active)
22,CCOCCCNC(=O)C(NC(=O)Cc1cccs1)c1ccc(C)cc1 (configuration not stated),-21% (inactive)
23,CCOc1cc(Br)c(C(=O)O)cc1OC,-17% (inactive)
24,CC(C)(C)c1cc(C(=O)NNC(=O)c2ccc(Cl)cc2)no1,29% (active)
25,O=C1c2cccc3cccc(c23)C(=O)C1(O)O,-24% (inactive)
26,N=C1S/C(=C\c2ccc(-c3cccc(Cl)c3)o2)C(=O)N1c1nccs1,50% (active)

row,SMILES,"activity increase over dofetilide control, less the hit threshold"
1,Cc1ccc(S(=O)(=O)n2cnc3ccccc32)c(C)c1,-13% (inactive)
2,Cc1cc(=O)[nH]c(SCC(=O)Nc2ccccc2C#N)c1C#N,-4% (inactive)
3,Cc1cc(Cl)c(S(N)(=O)=O)cc1OCC(=O)NC1CCCCC1,-8% (inactive)
4,CCC(=O)c1cc2c(C)cc(=O)oc2c(C)c1O,-13% (inactive)
5,Cc1ccc(C(=O)NNC(=S)NC(=O)c2ccc(Cl)cc2)cc1,-23% (inactive)
6,Cc1ccc(-c2nc(N)s[n+]2-c2ccccc2)cc1,17% (active)
7,COc1ccc(-n2nc(C(=O)NCC(=O)NCc3ccc(F)cc3)c3ccccc3c2=O)cc1OC,-13% (inactive)
8,O=S(=O)(Nc1nc(-c2sccc2Cl)cs1)c1cc(Cl)ccc1Cl,73% (active)
9,COc1cc(NC(=O)c2ccccc2)c(OC)cc1NC(=O)Cc1ccc(Br)cc1,12% (active)
10,Cc1cc(=S)[nH]c2c(C)cccc12,5% (active)
11,Oc1c(N=NC(=S)Nc2ccccc2F)c2ccccc2n1Cc1ccc(Cl)cc1,-2% (inactive)
12,CC1=NN(c2ccccc2)C(=O)C1C(=O)c1ccc(Cl)cc1 (configuration not stated),-5% (inactive)
13,O=C(COC(=O)c1cc(NS(=O)(=O)c2cccs2)ccc1O)Nc1cc(Cl)ccc1Cl,-4% (inactive)
14,Cc1sc2ncnc(SCC(=O)c3ccc(O)cc3O)c2c1C,2% (active)
15,O=C(COc1ccc2ccccc2c1Br)Nc1cccnc1,31% (active)
16,COc1ccc(S(=O)(=O)N2CCCC(C(=O)Nc3ccc(OC)c(OC)c3)C2)cc1 (configuration not stated),-22% (inactive)
17,COC(=O)c1cc(-c2ccc(C)cc2)n[nH]1,-17% (inactive)
18,CN(C)CCCN=C(NO)c1ccc(Cl)cc1Cl,4% (active)
19,O=C(Nc1ccc(Cl)c(-c2nc3ccccc3[nH]2)c1)c1cccnc1,-43% (inactive)
20,O=c1cc(CN2CCN(S(=O)(=O)c3ccc4c(c3)OCCO4)CC2)c2ccc(O)cc2o1,-5% (inactive)
21,CCCCn1c(N)c(C(=S)NC(=O)CC(C)(C)C)c(=O)n(C)c1=O,-3% (inactive)
22,COc1ccc(-n2c(SCC#N)nnc2-c2cccnc2)cc1,-26% (inactive)
23,CN(C)CCOC(=O)C1(c2ccccc2)CCCC1,-3% (inactive)
24,CCCOc1ccc(CN(CCC#N)C(=S)NC(=O)c2ccccc2)cc1,9% (active)
